We go through 23 compounds from PubChem BioAssay AID1347420 (Sanford-Burnham Center for Chemical Genomics, 2020).

Each structure is given as a SMILES string. Out of some 1,300 compounds screened, about 980 (75%) were called active. About 4% were inconclusive and are not listed. The list shows a part of the results.

Sequence of Sulfhydryl oxidase 1 (Homo sapiens) (O00391 whole entry, looked up): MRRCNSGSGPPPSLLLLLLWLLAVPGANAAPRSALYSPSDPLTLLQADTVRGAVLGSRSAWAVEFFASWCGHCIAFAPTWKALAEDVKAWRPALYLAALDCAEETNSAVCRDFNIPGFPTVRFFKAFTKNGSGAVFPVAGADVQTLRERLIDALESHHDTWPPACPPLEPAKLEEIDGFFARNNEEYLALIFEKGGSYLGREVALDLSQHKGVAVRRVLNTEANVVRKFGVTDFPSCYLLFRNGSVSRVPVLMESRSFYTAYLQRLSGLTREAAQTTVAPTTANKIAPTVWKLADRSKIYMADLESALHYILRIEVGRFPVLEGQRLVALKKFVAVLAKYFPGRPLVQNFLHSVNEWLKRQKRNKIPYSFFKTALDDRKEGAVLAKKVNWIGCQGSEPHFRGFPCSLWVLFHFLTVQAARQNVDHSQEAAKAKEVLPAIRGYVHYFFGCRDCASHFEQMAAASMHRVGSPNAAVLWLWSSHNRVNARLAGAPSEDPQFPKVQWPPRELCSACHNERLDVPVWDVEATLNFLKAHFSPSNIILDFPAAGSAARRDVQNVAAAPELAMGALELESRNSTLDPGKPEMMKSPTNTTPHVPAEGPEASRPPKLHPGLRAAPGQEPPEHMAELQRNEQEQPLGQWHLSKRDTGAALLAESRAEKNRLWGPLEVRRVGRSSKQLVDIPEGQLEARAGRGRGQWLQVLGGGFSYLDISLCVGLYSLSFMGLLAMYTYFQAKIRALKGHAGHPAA

This test concerns the target Sulfhydryl oxidase 1 (Homo sapiens) (UniProt O00391). In words: inhibition of human sulfhydryl oxidase QSOX1 – biochemical, HyperBlu H2O2 luminescence, HTS, primary screen (AID 1347420). Further: values above 100% were filed as inconclusive. The conditions noted are these: recombinant QSOX1, HyperBlu H2O2 luminescence, at 12.5 µM, active compounds read high; active = any value above zero unless noted.
The inhibition is the drop in the measured response relative to a control, in per cent. For `NC(Cc1ccc(N(CCCl)CCCl)cc1)C(=O)O` (stereo not drawn), the inhibition is 85.8% (active).

Take `NC(=O)CI`: the inhibition is -4.6% (inactive).

Turning to `Clc1cc(I)cc(Cl)c1NC1=NCCN1`, the inhibition is 3.8% (active).

`CN(N=O)c1cc(O)ccc1O`: the inhibition is 56% (active).

Take `OC1CCCCC1N1CCC(c2ccccc2)CC1` (stereo not drawn): the inhibition was 6.2% [setting not given] (active).

Take `C/C(O)=C(\C#N)C(=O)Nc1cc(Br)ccc1Br`: the inhibition was -6.8% (inactive).

As for `C=C(C)[C@H]1CN[C@H](C(=O)O)[C@H]1CC(=O)O`, the inhibition is 5.8% (active).

As for `CN[C@@H]1C[C@@H](c2ccc(Cl)c(Cl)c2)c2ccccc21`, the inhibition was 3.8% (active).

In the case of `O=[N+]([O-])/C=C/c1ccc2c(c1)OCO2`, the inhibition is 19.2% (active).

As for `C[C@@H]1O[C@@H](O[C@H]2C[C@@H](O)[C@]3(CO)[C@H]4[C@H](O)C[C@]5(C)[C@@H](C6=CC(=O)OC6)CC[C@]5(O)[C@@H]4CC[C@]3(O)C2)[C@H](O)[C@H](O)[C@H]1O`, the inhibition is 2.5% [setting not given] (active).

On to `CN(N=O)c1ccc(O)c(O)c1`, for which the inhibition was 9% (active).

Consider `COC(=O)N1CCN(C(=O)Cc2ccc(Cl)c(Cl)c2)C(CN2CCCC2)C1` (stereo not drawn), for which the inhibition is 13.5% (active).

`NCC(O)c1cc(O)c(O)cc1F` (stereo not drawn): the inhibition was 72.8% (active).

Turning to `C=CCN1CC[C@]23c4c5ccc(O)c4O[C@H]2/C(=N/NC(=O)c2ccccc2)CC[C@@]3(O)[C@H]1C5`, the inhibition is 24.9% [setting not given] (active).

For `CC1(C(=O)O)C2CCC(O2)C1(C)C(=O)O` (stereo not drawn), the inhibition is -0.6% (inactive).

In the case of `NCc1cc(=O)[nH]o1`, the inhibition was 10.1% (active).

As to `CN1C(=O)CCS(=O)(=O)C1c1ccc(Cl)cc1` (stereo not drawn), the inhibition is 18.9% (active).

Take `CC(=O)[C@H]1CC[C@H]2[C@@H]3CC[C@H]4C[C@](C)(O)CC[C@]4(C)[C@H]3CC[C@]12C`: the inhibition is 11.6% [setting not given] (active).

With `CC(C)N(CCC(C(N)=O)(c1ccccc1)c1ccccn1)C(C)C` (stereo not drawn), the inhibition is 39.4% [setting not given] (active).

Consider `CC[C@@H](CO)NC(=O)[C@@H]1C=C2c3cccc4c3c(cn4C)C[C@H]2N(C)C1`, for which the inhibition was 9.7% [setting not given] (active).

With `CC(=O)[C@H]1CC[C@H]2[C@@H]3CC[C@H]4C[C@H](O)CC[C@]4(C)[C@H]3C(=O)C[C@]12C`, the inhibition is 5% [setting not given] (active).

Take `Cc1c2ccncc2c(C)c2c1[nH]c1ccccc12`: the inhibition is 78.9% [setting not given] (active).

For `NC(N)=NOCC[C@H](N)C(=O)O`, the inhibition is -0.8% [setting not given] (inactive).
